In the supplement of paper PMC11732987, “Enantioselective OTUD7B fragment discovery through chemoproteomics screening and high-throughput optimisation” (Communications Chemistry, 2025):
Unmarked numbers belong to inactive results.

Experiments:
Test in all cases: log2 ratio of Biotin-Ahx-Ub-VS probe labelling (fragment/DMSO); higher = less target engagement (more negative = stronger competition), active = hit call of the paper (q ≤ 0.05, log2 ratio ≤ -1)
Settings in all cases: compound concentration: 200 uM; treatment time: 3 h
UniProt O00507 = biological target: UniProt O00507
UniProt O00507, sequence (O00507 whole entry, the tested form may be a part): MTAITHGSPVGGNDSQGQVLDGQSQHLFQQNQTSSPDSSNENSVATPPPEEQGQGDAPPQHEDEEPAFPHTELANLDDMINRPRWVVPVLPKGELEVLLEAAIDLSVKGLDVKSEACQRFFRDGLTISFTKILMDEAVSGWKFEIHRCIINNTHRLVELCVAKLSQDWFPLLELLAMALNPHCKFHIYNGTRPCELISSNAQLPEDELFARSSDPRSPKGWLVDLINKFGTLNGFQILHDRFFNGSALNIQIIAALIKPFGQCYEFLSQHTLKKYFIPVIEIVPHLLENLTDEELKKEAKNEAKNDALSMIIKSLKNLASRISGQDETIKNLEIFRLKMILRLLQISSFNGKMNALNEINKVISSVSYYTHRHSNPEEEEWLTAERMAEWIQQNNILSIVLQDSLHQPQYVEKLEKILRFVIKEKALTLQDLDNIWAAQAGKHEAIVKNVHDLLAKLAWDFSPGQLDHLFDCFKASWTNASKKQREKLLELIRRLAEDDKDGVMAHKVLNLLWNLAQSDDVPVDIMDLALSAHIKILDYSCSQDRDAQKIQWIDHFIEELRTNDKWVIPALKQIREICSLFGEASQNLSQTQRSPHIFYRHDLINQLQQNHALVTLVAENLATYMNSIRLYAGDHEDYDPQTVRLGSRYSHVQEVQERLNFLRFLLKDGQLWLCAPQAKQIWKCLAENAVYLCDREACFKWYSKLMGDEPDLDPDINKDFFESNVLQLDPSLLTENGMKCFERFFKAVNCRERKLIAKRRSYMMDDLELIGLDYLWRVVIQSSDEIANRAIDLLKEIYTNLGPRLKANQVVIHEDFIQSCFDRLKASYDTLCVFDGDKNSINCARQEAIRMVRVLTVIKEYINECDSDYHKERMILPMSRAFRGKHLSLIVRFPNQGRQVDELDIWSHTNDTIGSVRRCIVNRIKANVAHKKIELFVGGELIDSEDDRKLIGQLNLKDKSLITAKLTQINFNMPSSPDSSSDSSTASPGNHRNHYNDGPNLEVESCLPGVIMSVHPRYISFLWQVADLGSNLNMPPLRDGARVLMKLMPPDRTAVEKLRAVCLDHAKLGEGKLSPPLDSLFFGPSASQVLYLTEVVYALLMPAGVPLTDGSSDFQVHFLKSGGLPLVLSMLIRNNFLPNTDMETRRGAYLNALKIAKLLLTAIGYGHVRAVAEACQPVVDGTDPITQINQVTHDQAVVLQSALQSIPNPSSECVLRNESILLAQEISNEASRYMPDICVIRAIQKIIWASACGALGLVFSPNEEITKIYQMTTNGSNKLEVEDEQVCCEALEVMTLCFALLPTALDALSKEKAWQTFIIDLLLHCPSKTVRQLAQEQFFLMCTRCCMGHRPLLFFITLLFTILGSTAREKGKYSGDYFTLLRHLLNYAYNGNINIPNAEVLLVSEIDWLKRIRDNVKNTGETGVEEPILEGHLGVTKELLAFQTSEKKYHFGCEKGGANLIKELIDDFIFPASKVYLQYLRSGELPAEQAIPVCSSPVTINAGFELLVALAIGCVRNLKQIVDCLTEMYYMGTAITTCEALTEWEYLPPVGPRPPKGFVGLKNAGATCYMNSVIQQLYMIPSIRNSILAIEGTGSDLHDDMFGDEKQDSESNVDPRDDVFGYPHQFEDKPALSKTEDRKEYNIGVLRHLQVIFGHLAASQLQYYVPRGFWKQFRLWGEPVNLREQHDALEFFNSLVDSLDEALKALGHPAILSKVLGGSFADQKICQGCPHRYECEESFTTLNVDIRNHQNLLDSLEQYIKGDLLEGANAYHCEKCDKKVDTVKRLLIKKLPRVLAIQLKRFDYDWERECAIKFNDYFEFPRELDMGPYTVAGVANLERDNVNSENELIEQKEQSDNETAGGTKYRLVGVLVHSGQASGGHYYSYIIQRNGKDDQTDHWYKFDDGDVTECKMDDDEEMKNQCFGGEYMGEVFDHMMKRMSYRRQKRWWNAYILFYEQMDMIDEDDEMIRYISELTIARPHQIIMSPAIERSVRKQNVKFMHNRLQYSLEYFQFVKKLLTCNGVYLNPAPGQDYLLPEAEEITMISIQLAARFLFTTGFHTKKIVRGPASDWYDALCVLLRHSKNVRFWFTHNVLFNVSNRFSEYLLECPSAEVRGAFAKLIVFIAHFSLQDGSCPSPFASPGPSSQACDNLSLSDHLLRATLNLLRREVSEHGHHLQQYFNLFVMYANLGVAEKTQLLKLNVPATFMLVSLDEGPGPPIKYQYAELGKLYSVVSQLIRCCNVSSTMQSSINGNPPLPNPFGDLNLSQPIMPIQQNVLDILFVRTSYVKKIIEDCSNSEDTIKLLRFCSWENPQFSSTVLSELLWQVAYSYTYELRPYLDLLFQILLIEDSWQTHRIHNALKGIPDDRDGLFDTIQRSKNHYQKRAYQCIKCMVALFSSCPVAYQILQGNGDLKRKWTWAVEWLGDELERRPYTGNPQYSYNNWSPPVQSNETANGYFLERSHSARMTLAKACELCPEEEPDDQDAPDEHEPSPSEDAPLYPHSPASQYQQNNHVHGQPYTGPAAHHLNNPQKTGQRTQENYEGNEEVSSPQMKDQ
How it was run: (§1)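 Labelling with Biotin-Ahx-Ub-VS (0.5 µM final, 1 h) followed a 3 h triplicate treatment of HEK293T lysate (495 µg per sample, Tris/CHAPS/IGEPAL buffer with protease inhibitors) with fragment at 200 µM or vehicle. Labelled DUBs were NeutrAvidin-enriched, digested with LysC and trypsin, and run by diaPASEF LC-MS/MS. The values, average log2 fragment/vehicle ratios by unpaired t-test, come from global-median-normalised Spectronaut label-free quantities. Proteins with ≥2 unique peptides were used.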

UniProt P51784 = biological target: UniProt P51784
UniProt P51784, sequence (P51784 whole entry): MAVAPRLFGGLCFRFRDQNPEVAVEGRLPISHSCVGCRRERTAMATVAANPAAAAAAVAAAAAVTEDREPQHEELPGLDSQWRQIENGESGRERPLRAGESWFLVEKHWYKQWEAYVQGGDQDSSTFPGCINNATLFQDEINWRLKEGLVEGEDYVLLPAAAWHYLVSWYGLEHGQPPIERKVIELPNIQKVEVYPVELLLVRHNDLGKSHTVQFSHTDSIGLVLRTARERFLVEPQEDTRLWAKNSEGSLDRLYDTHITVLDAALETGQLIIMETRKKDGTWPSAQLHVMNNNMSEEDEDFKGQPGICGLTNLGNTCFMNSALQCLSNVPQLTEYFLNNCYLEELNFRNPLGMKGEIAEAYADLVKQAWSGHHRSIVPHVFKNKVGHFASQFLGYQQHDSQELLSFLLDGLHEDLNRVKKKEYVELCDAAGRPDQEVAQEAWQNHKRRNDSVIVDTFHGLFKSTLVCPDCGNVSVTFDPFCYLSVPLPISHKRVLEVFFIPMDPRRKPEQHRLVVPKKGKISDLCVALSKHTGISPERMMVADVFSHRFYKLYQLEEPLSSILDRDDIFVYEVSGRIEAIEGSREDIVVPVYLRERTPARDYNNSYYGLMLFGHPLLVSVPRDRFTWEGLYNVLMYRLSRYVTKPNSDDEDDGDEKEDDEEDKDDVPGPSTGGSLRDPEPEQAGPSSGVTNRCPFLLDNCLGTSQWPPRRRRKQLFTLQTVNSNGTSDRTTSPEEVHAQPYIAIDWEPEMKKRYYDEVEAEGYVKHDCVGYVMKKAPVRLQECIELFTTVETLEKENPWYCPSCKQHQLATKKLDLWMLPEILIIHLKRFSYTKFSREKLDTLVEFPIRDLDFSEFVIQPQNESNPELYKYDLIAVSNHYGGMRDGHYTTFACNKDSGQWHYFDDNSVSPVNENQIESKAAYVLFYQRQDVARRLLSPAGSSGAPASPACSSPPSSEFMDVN
How it was run: as §1

UniProt Q5T2D3 = biological target: T1, UniProt Q5T2D3
T1 sequence (whole entry): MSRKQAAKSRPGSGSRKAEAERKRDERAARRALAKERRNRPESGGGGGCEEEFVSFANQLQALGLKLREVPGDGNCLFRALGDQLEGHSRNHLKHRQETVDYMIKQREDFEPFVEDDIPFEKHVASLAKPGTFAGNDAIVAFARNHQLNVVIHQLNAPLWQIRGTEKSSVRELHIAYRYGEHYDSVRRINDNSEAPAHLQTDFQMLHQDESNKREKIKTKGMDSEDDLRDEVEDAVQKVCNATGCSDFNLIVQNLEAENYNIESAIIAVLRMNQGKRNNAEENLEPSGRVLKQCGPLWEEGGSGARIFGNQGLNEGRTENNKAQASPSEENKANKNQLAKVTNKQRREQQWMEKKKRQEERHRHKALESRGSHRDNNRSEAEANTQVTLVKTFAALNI
How it was run: as §1

UniProt Q8TE49 = biological target: T2, UniProt Q8TE49
T2 sequence (whole entry): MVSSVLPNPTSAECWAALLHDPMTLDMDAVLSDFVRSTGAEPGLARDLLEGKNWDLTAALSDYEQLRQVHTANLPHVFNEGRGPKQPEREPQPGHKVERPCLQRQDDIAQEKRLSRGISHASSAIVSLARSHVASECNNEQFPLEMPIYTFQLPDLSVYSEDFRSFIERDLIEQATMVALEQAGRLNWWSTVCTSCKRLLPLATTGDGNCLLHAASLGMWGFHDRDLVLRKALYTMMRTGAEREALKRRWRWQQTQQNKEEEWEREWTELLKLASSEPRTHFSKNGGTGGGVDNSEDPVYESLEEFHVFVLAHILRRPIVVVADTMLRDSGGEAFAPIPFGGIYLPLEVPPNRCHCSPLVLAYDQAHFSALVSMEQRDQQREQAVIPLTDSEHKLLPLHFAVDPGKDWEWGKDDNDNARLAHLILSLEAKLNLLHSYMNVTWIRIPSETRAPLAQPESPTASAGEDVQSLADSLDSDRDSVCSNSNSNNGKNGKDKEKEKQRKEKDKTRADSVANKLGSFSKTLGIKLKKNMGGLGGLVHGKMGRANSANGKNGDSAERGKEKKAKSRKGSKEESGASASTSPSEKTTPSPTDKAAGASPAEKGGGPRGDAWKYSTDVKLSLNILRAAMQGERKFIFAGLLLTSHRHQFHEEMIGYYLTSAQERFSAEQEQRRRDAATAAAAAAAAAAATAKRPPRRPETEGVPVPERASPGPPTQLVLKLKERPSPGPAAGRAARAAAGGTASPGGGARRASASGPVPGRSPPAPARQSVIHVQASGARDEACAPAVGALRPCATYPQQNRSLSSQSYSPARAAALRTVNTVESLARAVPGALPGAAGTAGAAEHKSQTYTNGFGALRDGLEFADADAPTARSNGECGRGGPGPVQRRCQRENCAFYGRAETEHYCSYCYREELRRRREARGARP
How it was run: as §1

UniProt Q9P2H5 = biological target: T3, UniProt Q9P2H5
T3 sequence (whole entry): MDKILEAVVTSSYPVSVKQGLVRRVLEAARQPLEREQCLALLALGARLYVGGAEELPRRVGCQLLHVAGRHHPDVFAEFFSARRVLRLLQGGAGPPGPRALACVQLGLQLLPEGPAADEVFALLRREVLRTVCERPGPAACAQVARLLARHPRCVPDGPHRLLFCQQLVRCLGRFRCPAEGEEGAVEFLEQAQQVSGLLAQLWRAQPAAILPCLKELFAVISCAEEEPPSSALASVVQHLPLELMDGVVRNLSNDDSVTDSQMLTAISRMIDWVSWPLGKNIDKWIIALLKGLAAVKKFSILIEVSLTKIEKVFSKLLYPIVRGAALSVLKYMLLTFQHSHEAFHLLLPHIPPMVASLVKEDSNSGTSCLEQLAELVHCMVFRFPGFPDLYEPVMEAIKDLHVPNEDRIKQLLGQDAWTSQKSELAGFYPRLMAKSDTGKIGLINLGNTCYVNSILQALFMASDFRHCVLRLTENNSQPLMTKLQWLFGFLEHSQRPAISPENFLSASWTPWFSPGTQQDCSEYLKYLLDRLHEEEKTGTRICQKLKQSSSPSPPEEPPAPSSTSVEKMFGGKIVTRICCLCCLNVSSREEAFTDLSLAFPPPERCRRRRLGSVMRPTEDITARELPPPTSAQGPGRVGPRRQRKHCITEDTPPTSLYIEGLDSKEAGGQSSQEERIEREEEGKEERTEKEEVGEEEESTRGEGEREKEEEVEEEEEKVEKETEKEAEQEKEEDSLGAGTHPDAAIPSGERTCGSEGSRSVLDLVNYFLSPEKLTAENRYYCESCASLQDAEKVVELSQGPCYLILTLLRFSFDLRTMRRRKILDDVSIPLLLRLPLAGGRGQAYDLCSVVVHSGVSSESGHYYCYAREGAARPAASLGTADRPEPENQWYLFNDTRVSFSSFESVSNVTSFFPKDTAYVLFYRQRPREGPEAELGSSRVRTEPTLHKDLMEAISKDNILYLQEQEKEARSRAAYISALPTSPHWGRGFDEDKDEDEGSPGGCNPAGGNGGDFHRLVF
How it was run: as §1

UniProt Q9UGI0 = biological target: T4, UniProt Q9UGI0
T4 sequence (whole entry): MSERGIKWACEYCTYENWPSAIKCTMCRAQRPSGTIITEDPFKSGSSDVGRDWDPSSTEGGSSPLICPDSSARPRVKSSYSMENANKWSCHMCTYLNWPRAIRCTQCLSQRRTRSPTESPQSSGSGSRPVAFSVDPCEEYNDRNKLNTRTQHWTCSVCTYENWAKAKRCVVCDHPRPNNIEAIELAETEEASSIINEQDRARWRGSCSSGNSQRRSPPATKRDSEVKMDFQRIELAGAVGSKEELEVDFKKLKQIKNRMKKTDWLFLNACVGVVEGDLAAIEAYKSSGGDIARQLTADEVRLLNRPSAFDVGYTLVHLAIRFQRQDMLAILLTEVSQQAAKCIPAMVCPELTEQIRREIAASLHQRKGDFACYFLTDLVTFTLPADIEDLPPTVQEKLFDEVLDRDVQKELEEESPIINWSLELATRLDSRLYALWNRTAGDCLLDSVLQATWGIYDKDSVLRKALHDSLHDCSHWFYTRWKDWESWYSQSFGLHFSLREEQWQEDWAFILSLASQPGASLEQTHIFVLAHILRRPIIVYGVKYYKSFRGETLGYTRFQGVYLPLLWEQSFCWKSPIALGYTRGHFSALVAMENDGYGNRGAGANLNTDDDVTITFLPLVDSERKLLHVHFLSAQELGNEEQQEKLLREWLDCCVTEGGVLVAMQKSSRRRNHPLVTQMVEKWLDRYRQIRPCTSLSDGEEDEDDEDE
How it was run: as §1

YOD1 = biological target: T5, YOD1 (UniProt Q5VVQ6)
T5 sequence (whole entry): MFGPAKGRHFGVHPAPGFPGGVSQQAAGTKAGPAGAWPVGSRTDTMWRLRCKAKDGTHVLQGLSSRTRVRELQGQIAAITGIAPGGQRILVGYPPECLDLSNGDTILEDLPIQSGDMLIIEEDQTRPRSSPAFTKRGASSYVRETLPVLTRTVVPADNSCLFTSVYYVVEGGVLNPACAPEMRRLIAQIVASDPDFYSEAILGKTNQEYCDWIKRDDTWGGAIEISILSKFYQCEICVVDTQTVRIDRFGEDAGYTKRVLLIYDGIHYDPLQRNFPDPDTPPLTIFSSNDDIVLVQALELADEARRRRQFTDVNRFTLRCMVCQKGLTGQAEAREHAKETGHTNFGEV
How it was run: as §1

| Structure (SMILES) | log2 ratio of Biotin-Ahx-Ub-VS probe labelling (UniProt O00507) | log2 ratio of Biotin-Ahx-Ub-VS probe labelling (UniProt P51784) | log2 ratio of Biotin-Ahx-Ub-VS probe labelling (UniProt Q5T2D3) | log2 ratio of Biotin-Ahx-Ub-VS probe labelling (UniProt Q8TE49) | log2 ratio of Biotin-Ahx-Ub-VS probe labelling (UniProt Q9P2H5) | log2 ratio of Biotin-Ahx-Ub-VS probe labelling (UniProt Q9UGI0) | log2 ratio of Biotin-Ahx-Ub-VS probe labelling (YOD1) |
| --- | --- | --- | --- | --- | --- | --- | --- |
| CCN(C(=O)CCl)C1CCS(=O)(=O)C1 (stereo not drawn) | 0.545 | -0.0519 | 0.00795 | -0.222 | -0.211 | -0.289 | 0.133 |
| Cl.O=C(CCl)N1CCc2ncncc2C1 | -0.362 | 0.0954 | -0.274 | -0.964 | -0.288 | -1.57 (active) | 0.055 |
| CC(C)n1nccc1NC(=O)CCl | -0.0553 | 0.033 | -0.201 | -1.34 (active) | -0.152 | -0.9 | 0.0661 |
| O=C(CCl)N1CCC(C(O)c2ccc(F)cc2)CC1 (stereo not drawn) | -0.0622 | 0.5 | -0.0566 | -0.301 | 0.167 | -0.181 | -0.00174 |
| Cc1nc(CNC(=O)CCl)c2ccccn12.Cl | 0.444 | -0.0444 | -0.454 | -0.499 | -0.818 | -0.311 | 0.114 |
| CC(=O)Nc1ccc(NC(=O)CCl)cc1 | -0.353 | 0.016 | -0.228 | -0.811 | -0.0361 | -1.31 (active) | -0.229 |
| CN1C(=O)c2ccc(NC(=O)CCl)cc2C1=O | -0.092 | -0.0657 | -0.265 | -1.43 (active) | -0.23 | -0.559 | -0.0267 |
| N#Cc1cnn(-c2ccccc2)c1NC(=O)CCl | -0.331 | -0.12 | -0.209 | -1.4 (active) | -0.407 | -1.04 (active) | -0.327 |
| O=C(CCl)N1CCc2ccccc2C(O)C1 (stereo not drawn) | -0.255 | -0.0328 | -0.418 | -0.836 | 0.153 | -1.86 (active) | -0.325 |
